In all, about 140,000 sequences were measured (“enrichment ratio after two sorts for PhoP signalling”: median about 0, highest 2% from about 11 on). The sample as a whole holds a higher share of the highest values than the screen did.
B1: PhoQ; a variant is named by its letters at X, in order, P23837 (parent)
chain: MKKLLRLFFPLSLRVRFLLATAAVVLVLSLAYGMVALIGYSVSFDKTTFRLLRGESNLFYTLAKWENNKLHVELPENIDKQSPTMTLIYDENGQLLWAQRDVPWLMKMIQPDWLKSNGFHEIEADVNDTSLLLSGDHSIQQQLQEVREDDDDAEMTHSVAVNVYPATSRMPKLTIVVVDTIPVELKSSYMVWSWFIYVLSANLLLVIPLLWVAAWWSLRPIEALAKEVRELEEHNRELLNPATTRELTSLVRNLNRLLKSERERYDKYRTTLTDLTHSLKTPLXXLQXXLRSLRSEKMSVSDAEPVMLEQISRISQQIGYYLHRASMRGGTLLSRELHPVAPLLDNLTSALNKVYQRKGVNISLDISPEISFVGEQNDFVEVMGNVLDNACKYCLEFVEISARQTDEHLYIVVEDDGPGIPLSKREVIFDRGQRVDTLRPGQGVGLAVAREITEQYEGKIVAGESMLGGARMEVIFGRQHSAPKDE

Variants of: B1
Assay: enrichment ratio after two sorts for PhoP signalling (ratio (wild type AVST 3.29)); higher = more functional
Settings: with PhoP (E. coli)

| Variant | enrichment ratio |
| --- | --- |
| PEAN | ≤ 0.25 |
| VIAY | ≤ 0.25 |
| PFVI | ≤ 0.25 |
| GNDM | ≤ 0.25 |
| GENQ | ≤ 0.25 |
| SMMS | 14.6 |
| DMMC | ≤ 0.25 |
| SMFC | ≤ 0.25 |
| SMMC | 16.1 |
| SMMI | 5.18 |
| SMMW | ≤ 0.25 |
| DVQM | ≤ 0.25 |
| PNYR | ≤ 0.25 |
| AGHK | ≤ 0.25 |
| HLLG | ≤ 0.25 |
| ADLI | 16.8 |
| TDLI | 16.1 |
| AALI | 11.9 |
| AILT | 6.15 |
| APLI | 0.336 |
| ADLA | 0.619 |
| AILI | 1.77 |
| AHLI | 4.17 |
| KDLI | ≤ 0.25 |

| Variant | enrichment ratio |
| --- | --- |
| AADK | ≤ 0.25 |
| ADLT | 11.3 |
| FDLI | ≤ 0.25 |
| WYQF | ≤ 0.25 |
| EELG | ≤ 0.25 |
| IKSA | ≤ 0.25 |
| AVVT | 0.37 |
| QMRR | ≤ 0.25 |
| ILWV | ≤ 0.25 |
| GWVK | ≤ 0.25 |
| AYLI | 0.332 |
| ANDK | ≤ 0.25 |
| ANLI | 23.1 |
| PDDN | ≤ 0.25 |
| VNIK | ≤ 0.25 |
| TWLY | ≤ 0.25 |
| IICF | 0.792 |
| TICE | ≤ 0.25 |
| TICI | 2.26 |
| TICS | 13 |
| TICV | 6.14 |
| TICA | 12.3 |
| TICL | 1.53 |
| IKEC | ≤ 0.25 |

| Variant | enrichment ratio |
| --- | --- |
| LHYP | ≤ 0.25 |
| KVDK | ≤ 0.25 |
| GIFC | ≤ 0.25 |
| TNCA | 8.8 |
| MNSC | ≤ 0.25 |
| TNSC | 17.3 |
| TNSR | ≤ 0.25 |
| TNSS | 13.1 |
| TNSI | 15.8 |
| GISC | 11.8 |
| TNSK | ≤ 0.25 |
| MNSS | 0.46 |
| GITC | 8.58 |
| LNSS | ≤ 0.25 |
| IKVK | ≤ 0.25 |
| LLGD | ≤ 0.25 |
| MVLD | ≤ 0.25 |
| RQIY | ≤ 0.25 |
| GNSC | 12.1 |
| GQSC | ≤ 0.25 |
| GTSC | ≤ 0.25 |
| WNPE | ≤ 0.25 |
| EPTS | ≤ 0.25 |
| SQPA | ≤ 0.25 |

| Variant | enrichment ratio |
| --- | --- |
| VECT | 12 |
| IECT | 16.6 |
| HECT | 26.3 |
| TCCT | 7.4 |
| QECT | 6.99 |
| IQCT | ≤ 0.25 |
| EECT | ≤ 0.25 |
| YWCT | ≤ 0.25 |
| VFCT | ≤ 0.25 |
| NECT | 14.1 |
| HELT | ≤ 0.25 |
| HEAT | ≤ 0.25 |
| REDM | ≤ 0.25 |
| DVPV | ≤ 0.25 |
| MSTY | 2.56 |
| SPFN | ≤ 0.25 |
| ACHR | ≤ 0.25 |
| MCHQ | ≤ 0.25 |
| FMEW | ≤ 0.25 |
| ERFY | ≤ 0.25 |
| LRPR | ≤ 0.25 |
| LISC | ≤ 0.25 |
| HMCL | 2.41 |
| SIMT | 7.68 |

| Variant | enrichment ratio |
| --- | --- |
| STLA | 10.9 |
| QEMT | 5.12 |
| SRMT | 0.372 |
| STMT | 16.6 |
| SEMT | 20 |
| SPLT | ≤ 0.25 |
| STLT | 12.3 |
| SQMT | 22.7 |
| SWMT | ≤ 0.25 |
| SLMT | ≤ 0.25 |
| KYMT | ≤ 0.25 |
| INDV | ≤ 0.25 |
| LNTQ | ≤ 0.25 |
| PDCH | ≤ 0.25 |
| PGNF | ≤ 0.25 |
| DWKT | ≤ 0.25 |
| EFCG | ≤ 0.25 |
| KSIH | ≤ 0.25 |
| KPAG | ≤ 0.25 |
| LQSG | ≤ 0.25 |
| EPRQ | ≤ 0.25 |
| TQPT | ≤ 0.25 |
| WMMI | ≤ 0.25 |
| IPNH | ≤ 0.25 |

| Variant | enrichment ratio |
| --- | --- |
| PVYK | ≤ 0.25 |
| DWQM | ≤ 0.25 |
| KAQM | ≤ 0.25 |
| TLQM | 15.4 |
| TQQM | 17.5 |
| RGQM | ≤ 0.25 |
| SMGM | 5.78 |
| LAQM | ≤ 0.25 |
| SMRM | ≤ 0.25 |
| SGQM | 14.7 |
| FQQM | ≤ 0.25 |
| SMQM | 20.4 |
| SGQK | ≤ 0.25 |
| IDFL | ≤ 0.25 |
| SWLW | ≤ 0.25 |
| FYKC | ≤ 0.25 |
| FEKG | ≤ 0.25 |
| DDSK | ≤ 0.25 |
| RTPK | ≤ 0.25 |
| TQKM | ≤ 0.25 |
| MGAV | 5.2 |
| KYQM | ≤ 0.25 |
| TSQM | 24 |
| STQM | 12.8 |

| Variant | enrichment ratio |
| --- | --- |
| FSQM | ≤ 0.25 |
| TTQM | 12.5 |
| SCQM | 30.8 |
| FCQM | ≤ 0.25 |
| KSQM | ≤ 0.25 |
| YTQM | ≤ 0.25 |
| LTQM | ≤ 0.25 |
| SPQM | ≤ 0.25 |
| SRQM | ≤ 0.25 |
| RPSF | ≤ 0.25 |
| GPMM | ≤ 0.25 |
| AHKW | ≤ 0.25 |
| PCPS | ≤ 0.25 |
| AQDI | ≤ 0.25 |
| SLQM | 7.14 |
| SQQM | 15.9 |
| SAQM | 8.97 |
| HIPP | ≤ 0.25 |
| TDCL | 1.96 |
| KHNK | ≤ 0.25 |
| YPTR | ≤ 0.25 |
| YCAA | ≤ 0.25 |
| QGSN | 20.2 |
| QASG | 17.4 |

| Variant | enrichment ratio |
| --- | --- |
| QASN | 11.4 |
| FFSN | ≤ 0.25 |
| FVSN | ≤ 0.25 |
| KASG | ≤ 0.25 |
| NASN | ≤ 0.25 |
| QRSN | ≤ 0.25 |
| QRSG | ≤ 0.25 |
| GMMP | ≤ 0.25 |
| DWWS | ≤ 0.25 |
| RCNY | ≤ 0.25 |
| NNFP | ≤ 0.25 |
| QNYN | ≤ 0.25 |
| NSYV | ≤ 0.25 |
| AVPN | ≤ 0.25 |
| FCMQ | 1.02 |
| FCDG | ≤ 0.25 |
| QTDG | 13.5 |
| PVDG | ≤ 0.25 |
| KSDG | ≤ 0.25 |
| QSDG | 11.8 |
| TSDG | 0.59 |
| YTDG | ≤ 0.25 |
| FTDG | ≤ 0.25 |
| FFDG | ≤ 0.25 |

| Variant | enrichment ratio |
| --- | --- |
| QGDG | 11.8 |
| QVDG | 30.4 |
| TVDG | ≤ 0.25 |
| LTLA | ≤ 0.25 |
| HNKA | ≤ 0.25 |
| AFKV | ≤ 0.25 |
| RRQL | ≤ 0.25 |
| RSSV | ≤ 0.25 |
| VLVH | ≤ 0.25 |
| TVDW | ≤ 0.25 |
| MEFH | 4.99 |
| TEFS | 10.9 |
| QEFN | 3.01 |
| TEFH | 12.1 |
| TEFN | 18.2 |
| TEFA | 11.3 |
| MEFN | 7.67 |
| TEFQ | 8.52 |
| QEFH | ≤ 0.25 |
| TEFP | ≤ 0.25 |
| TEFI | 9.19 |
| TEFC | 14.4 |
| GKHH | ≤ 0.25 |
| NVPN | ≤ 0.25 |

| Variant | enrichment ratio |
| --- | --- |
| VKNT | ≤ 0.25 |
| GVCV | 3.13 |
| AWFR | ≤ 0.25 |
| RMDG | ≤ 0.25 |
| DDGS | ≤ 0.25 |
| LMRD | ≤ 0.25 |
| FKNL | ≤ 0.25 |
| FPYE | ≤ 0.25 |
| HPWR | ≤ 0.25 |
| WNMS | ≤ 0.25 |
| NTFG | ≤ 0.25 |
| NEFG | ≤ 0.25 |
| TEFG | 19 |
| MEFG | 5.56 |
| WVYE | ≤ 0.25 |
| PMID | ≤ 0.25 |
| RGCG | ≤ 0.25 |
| FDCG | ≤ 0.25 |
| TGCG | 24.4 |
| KDCG | ≤ 0.25 |
| NHCG | ≤ 0.25 |
| TDCG | 13.4 |
| ANCG | 26.6 |
| PGCG | ≤ 0.25 |

| Variant | enrichment ratio |
| --- | --- |
| AKCG | 2.88 |
| ADCG | 1.58 |
| VHCG | ≤ 0.25 |
| AHCG | 15.3 |
| AIDP | ≤ 0.25 |
| IFDW | ≤ 0.25 |
| PKQC | ≤ 0.25 |
| DRKW | ≤ 0.25 |
| LGNW | ≤ 0.25 |
| FFWM | ≤ 0.25 |
| FMLS | ≤ 0.25 |
| AHIG | ≤ 0.25 |
| ADIG | ≤ 0.25 |
| ANIG | 29.2 |
| REKI | ≤ 0.25 |
| KRHD | ≤ 0.25 |
| LMWD | ≤ 0.25 |
| GELM | 15.9 |
| GETH | ≤ 0.25 |
| GEKA | ≤ 0.25 |
| GELH | 11.9 |
| GELF | 9.93 |
| GELG | 22.4 |
| GETI | 11.6 |

| Variant | enrichment ratio |
| --- | --- |
| GETC | 3.51 |
| GYLH | ≤ 0.25 |
| GENS | ≤ 0.25 |
| GETK | ≤ 0.25 |
| GYLG | ≤ 0.25 |
| HGYA | ≤ 0.25 |
| STTP | ≤ 0.25 |
| YKHK | ≤ 0.25 |
| SYEL | ≤ 0.25 |
| TAIS | 0.325 |
| NLWP | ≤ 0.25 |
| RDCA | ≤ 0.25 |
| EMPC | ≤ 0.25 |
| PMHF | ≤ 0.25 |
| DDQI | ≤ 0.25 |
| PLHV | ≤ 0.25 |
| KPNT | ≤ 0.25 |
| RISY | ≤ 0.25 |
| GELA | 18.1 |
| GELS | 8.59 |
| GEWI | ≤ 0.25 |
| ASCY | 0.505 |
| LYCM | ≤ 0.25 |
| SGIV | 7.69 |

| Variant | enrichment ratio |
| --- | --- |
| ANIQ | 11 |
| HVDI | ≤ 0.25 |
| WNPW | ≤ 0.25 |
| TECA | 0.528 |
| NEAI | ≤ 0.25 |
| TEYY | 10.3 |
| NECG | ≤ 0.25 |
| TEGQ | ≤ 0.25 |
| TECI | 2.38 |
| TEEG | 9.76 |
| TECQ | 12.3 |
| TECG | 15.7 |
| TEAI | 20.4 |
| NECQ | ≤ 0.25 |
| TECS | 26.8 |
| KAWS | ≤ 0.25 |
| GAMP | ≤ 0.25 |
| KTEG | ≤ 0.25 |

From a collection of fitness landscapes (doi:10.1126/science.1257360)
